# Measured values: paper PMC5540273 (PLoS ONE, 2017)
# Experiments:
# Conditions in all cases: concentration: 1 μM, replicates: in singlicate; n = 1
# [1] = tested on: ALK
# [2] = tested on: T1, AMPK-alpha1
# T1 construct: gene PRKAA1
# [3] = tested on: T2, AMPK-alpha2
# T2 construct: gene PRKAA2
# [4] = tested on: ANKK1
# [5] = tested on: T3, ARK5
# T3 construct: gene NUAK1
# [6] = tested on: T4, ASK1
# T4 construct: gene MAP3K5
# [7] = tested on: T5, ASK2
# T5 construct: gene MAP3K6
# [8] = tested on: AURKA
# [9] = tested on: AURKB
# [10] = tested on: AURKC
# 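Also: KINOMEscan kinase panel screen.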
Compound,%Inh [1] [%],%Inh [2] [%],%Inh [3] [%],%Inh [4] [%],%Inh [5] [%],%Inh [6] [%],%Inh [7] [%],%Inh [8] [%],%Inh [9] [%],%Inh [10] [%]
COc1cc(OC)cc(-c2cc3cnc(N)nc3nc2NC(=O)NC(C)(C)C)c1,0,0,15,0,0,0,0,0,0,0
Cc1nn2c(=O)cc(N3CCOCC3)nc2n1Cc1cccc(Cl)c1Cl [GSK2342769],29,0,2,0,20,5,7,0,3,0
Cc1ccc(-c2ccc3c(ccc4sc5c(c43)NC[C@@H](C)N=C5N(C)C)n2)cn1,4,0,0,0,0,0,0,0,0,0
COc1cc(Nc2nccc(N3CCC(NC(=O)C(C)c4ccc(Cl)cc4)C3)n2)cc(OC)c1OC (centres unmarked) [GSK1379757],22,17,0,17,34,0,0,52,60,72
O=C(Nc1n[nH]c2nc(-c3ccccc3)c(Br)cc12)C1CC1 [SB-708998],1,12,18,14,0,0,0,7,4,36
O=C(Nc1ccc2c(c1)OCO2)NC1CCN(c2ccnc(NCc3ccc(F)cc3)n2)CC1 [GSK1379859],9,0,0,0,6,0,0,11,0,24
OCCCNc1nccc(-c2c(-c3cccc(C(F)(F)F)c3)nn3cc(C(F)(F)F)ccc23)n1 [GW630813],0,0,0,5,0,0,0,17,0,7
CCc1ccc(-c2ccc3c(c2)-c2nn(C)cc2S(=O)(=O)N3C)cc1,10,0,9,0,13,0,0,0,6,0
